# Data: PubChem BioAssay AID1918 (Vanderbilt High Throughput Screening Facility, 2009)
# Screen size: about 130,000 compounds; about 2,500 (1.9%) were called active.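 Rule for the calls: active = signal ratio slope over the read window, or its plate-corrected B-score, at least 3 SD from the plate mean, either direction; inactive = the rest.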 For the sample, actives were picked, then their nearest neighbours and some compounds at random.
# Biological target: ATP-sensitive inward rectifier potassium channel 1 (Homo sapiens) (UniProt P48048)
# Sequence (P48048 whole entry, looked up): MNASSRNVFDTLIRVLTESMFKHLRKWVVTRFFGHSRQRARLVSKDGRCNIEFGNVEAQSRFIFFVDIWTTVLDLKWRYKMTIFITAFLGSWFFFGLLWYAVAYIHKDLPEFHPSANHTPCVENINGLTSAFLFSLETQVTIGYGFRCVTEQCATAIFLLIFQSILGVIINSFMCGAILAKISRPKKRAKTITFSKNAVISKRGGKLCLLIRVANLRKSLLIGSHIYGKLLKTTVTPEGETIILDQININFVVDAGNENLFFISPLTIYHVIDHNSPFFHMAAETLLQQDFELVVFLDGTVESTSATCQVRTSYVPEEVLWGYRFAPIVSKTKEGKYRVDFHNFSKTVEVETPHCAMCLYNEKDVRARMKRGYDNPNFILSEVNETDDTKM
# Assay: ROMK potassium channel modulators, primary screen, cell-based, thallium flux, MLSMR library (AID 1918);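 note: B-score of the F/F0 ratio slope over 7 to 12 s after thallium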
# Conditions: Tet-inducible ROMK, thallium flux fluorescence; at 10 µM; actives lie on both sides
row,Compound,B-score
1,Cc1ccc(NC(=O)CN2CCC(C(N)=O)CC2)cc1[N+](=O)[O-],-0.771 (inactive)
2,CCCCOCCCNC(=O)c1ccccc1OCC,-0.181 (inactive)
3,O=S(=O)(c1ccccc1)N(CC(O)CN1CCCCC1)c1ccccc1 (configuration not stated),-0.476 (inactive)
4,CCN(C(=O)CSc1nc2ccccc2n1CC)C1CCS(=O)(=O)C1 (configuration not stated),-1.63 (inactive)
5,CCOC(=O)C(NC(C)=O)C(=O)Nc1ccc(OC)cc1 (configuration not stated),2.1 (inactive)
6,Cc1nc(-c2ccccc2)sc1C(=O)/C=C/N(C)C,0.143 (inactive)
7,C=CCn1c(COc2ccc(F)cc2)nnc1SCC(=O)Nc1cccc(S(N)(=O)=O)c1,0.118 (inactive)
8,O=C(O)c1ccc(NC(=O)c2cccs2)cc1,-0.729 (inactive)
9,CC(C)C(c1nnnn1C(C)(C)C)N1CCN(Cc2cccnc2)CC1 (configuration not stated),1.58 (inactive)
10,CC(Oc1ccc2ccccc2c1)C(=O)NNC(=S)NC(=O)c1ccco1 (configuration not stated),2.32 (inactive)
11,CCc1nc2ccccc2c(C(=O)NCc2ccc(OC)cc2)c1C,0.0138 (inactive)
12,CCN(CC)S(=O)(=O)c1ccc(Cl)c(NC(=O)c2ccncc2)c1,-0.305 (inactive)
13,COc1ccc(CCNC(=O)COC(=O)/C=C/c2cccs2)cc1OC,-0.931 (inactive)
14,COc1cccc(NC(=O)COC(=O)CCOc2ccccc2OC)c1,2.55 (inactive)
15,CCN(CC(=O)NCc1cccs1)S(=O)(=O)c1ccc(NC(C)=O)cc1,-0.12 (inactive)
16,COc1ccc(-c2ccc(CNCCCN3CCOCC3)o2)cc1Cl,-0.161 (inactive)
17,Cc1ccc(C(=O)N/C(=C\c2ccco2)C(=O)NC2CCS(=O)(=O)C2)cc1 (configuration not stated),0.484 (inactive)
18,CCOC(=O)Cc1csc(NC(=O)Nc2ccccc2)n1,0.0709 (inactive)
19,COc1ccc(CN(C(=O)c2cccs2)c2nccs2)cc1OC,4.52 (active)
20,COc1ccc(N=Cc2c(O)[nH]c3ccccc23)cc1OC,2.81 (active)
21,CN(C)c1cc(-c2ccc(F)cc2)oc(=O)c1Cl,0.334 (inactive)
22,CCn1cc(C(=O)NCc2ccc3c(c2)OCO3)c2cc(OC)c(OC)cc2c1=O,2.18 (inactive)
23,COCCn1c(Cc2cccn2C)nnc1SCC(=O)Nc1nccs1,-0.191 (inactive)
24,CCN(CC)C(=O)CN(c1cccc(OC)c1)S(=O)(=O)c1ccc(C)cc1,0.523 (inactive)
25,CN1CCNC(=O)C1CC(=O)N1CC=C(c2ccc(F)cc2)CC1 (configuration not stated),-0.128 (inactive)

row,Compound,B-score
1,N#C/C(C(=S)Nc1ccccc1)=C1/NN=C(N2CCOCC2)N1c1ccccc1,0.219 (inactive)
2,COc1ccc(C(CCNCc2ccccc2F)c2ccc(F)cc2)cc1 (configuration not stated),-2.56 (active)
3,CCOC(=O)CSc1nc2c(sc(=S)n2CCc2ccccc2)c(=O)n1Cc1ccco1,0.0111 (inactive)
4,O=C(Cn1ncc(N2CCCC2)c(Br)c1=O)c1ccc(Cl)cc1,-0.342 (inactive)
5,COc1ccccc1Cn1c(C)nnc1-c1cnn(C)c1N,0.26 (inactive)
6,CC1CCCN(S(=O)(=O)c2ccc(N(C(=O)c3cnccn3)C(C(=O)NC3CCCCC3)c3cccs3)cc2)C1 (configuration not stated),-3.38 (active)
7,O=c1c2c(nc3nc[nH]n13)CCC2,0.251 (inactive)
8,CC(C)OC(=O)CN1C(=O)C(=O)c2ccccc21,-0.327 (inactive)
9,Cc1nccc(-c2ccc(-n3c(C)ccc3C)cc2)n1,-1.01 (inactive)
10,COCCNC(=O)/C(C#N)=C/c1cccc(OCc2ccccc2)c1,-2.75 (active)
11,CCC1(C)Cc2c(sc3nc4n(c(=O)c23)CCCS4)CO1 (configuration not stated),-0.196 (inactive)
12,Cc1ccc(C(=O)OC2CCCN(C)C2)cc1 (configuration not stated),0.17 (inactive)
13,CC(Sc1nnnn1C1CCCCC1)C(=O)O (configuration not stated),0.253 (inactive)
14,Cc1ccc(C(=O)N/C(=C\c2ccco2)C(=O)N2CCSCC2)cc1C,1.44 (inactive)
15,NS(=O)(=O)c1ccc(NC(=O)/C=C/c2ccccc2Cl)cc1,0.913 (inactive)
16,O=C(CCS(=O)(=O)Cc1ccccc1)Nc1ccc2c(c1)OCCO2,0.0737 (inactive)
17,Nn1c(SCC(=O)Nc2nccs2)nncc1=O,1.33 (inactive)
18,COc1cccc(CN2CCNC(=O)C2CC(=O)N(C)CCc2ccccn2)c1 (configuration not stated),0.0523 (inactive)
19,COc1cccc(CN(C)CC(=O)NCc2ccccc2Cl)c1OC,-0.0981 (inactive)
20,Cc1cc(=O)oc2c1c(C)nn2-c1ccc(Cl)cc1,0.108 (inactive)
21,COc1ccc2c(c1)CCC/C2=N\OC(=O)c1ccccc1F,-0.245 (inactive)
22,O=C(N/N=C/c1ccc(OCC2COCCO2)cc1)c1ccc(Br)cc1 (configuration not stated),0.0877 (inactive)
23,COc1ccc(CCNC(=O)CCCCn2c(=O)[nH]c3ccccc3c2=O)cc1OC,0.342 (inactive)
24,O=C(Nc1ncccn1)c1cccs1,0.282 (inactive)
25,Cc1cccc(Oc2c([N+](=O)[O-])c(=O)n(C)c3ccccc23)c1,-2.67 (active)

row,Compound,B-score
1,S=C(NCc1ccc2c(c1)OCO2)NCc1ccco1,-0.541 (inactive)
2,CC(=O)Oc1ccc(C)cc1N1C(=O)c2ccc(C(=O)O)cc2C1=O,0.575 (inactive)
3,CS(=O)(=O)c1ccc(Cl)c(NC(=O)Nc2ccccc2)c1,-8.31 (active)
4,CCN(CC)CC1(O)CCN(C(=O)c2ccc(Cl)c(Cl)c2)CC1,0.898 (inactive)
5,S=c1[nH]nc(-c2cccnc2)n1/N=C/C(Cl)=C\c1ccccc1,-3.13 (active)
6,CCC(=O)Nc1sc(C(=O)Nc2ccccc2)c(C)c1C(=O)OC,-1.11 (inactive)
7,CSc1ccc(CNCCN2CCOCC2)cc1,-0.131 (inactive)
8,CCOC(=O)C1CCN(S(=O)(=O)c2cc(F)ccc2OC)CC1,-0.346 (inactive)
9,CC(C)OCC(O)CN1CCN(C(c2ccccc2)c2ccccc2)CC1 (configuration not stated),-0.0404 (inactive)
10,CCOc1ccc(Br)cc1S(=O)(=O)N1CCC(C(=O)O)CC1,-0.0303 (inactive)
11,Cc1nnnn1/C(=C\c1ccccc1)C(=O)OCC(=O)N1CC2(C)CC1CC(C)(C)C2 (configuration not stated),-5.08 (active)
12,Cc1cccc(N(CC(O)CN(C)C)S(=O)(=O)c2ccccc2)c1 (configuration not stated),0.476 (inactive)
13,CCOC(=O)C1=C(CN2CCCCCC2)NC(=O)NC1c1cccc([N+](=O)[O-])c1 (configuration not stated),-1.02 (inactive)
14,Cc1ccc(C(=O)C[n+]2cc(-c3ccccc3)n3c2CCCCC3)cc1,-3.3 (active)
15,O=C(Nc1nc2ccc([N+](=O)[O-])cc2s1)c1ccc(S(=O)(=O)N2CCCc3ccccc32)cc1,-2.44 (inactive)
16,Cc1cc(C)c(C(N)=O)c(Cl)n1,0.133 (inactive)
17,COC(=O)c1ccccc1NC(=O)C1CCN(S(=O)(=O)c2cc(OC)ccc2OC)CC1,2.29 (active)
18,CCOC(=O)CSc1ccccn1,-0.519 (inactive)
19,Fc1cccc(CSc2nnc3ccc(-c4ccncc4)nn23)c1,1.92 (inactive)
20,CN(C)c1ccc2c(=O)[nH][nH]c(=O)c2c1,0.291 (inactive)
21,COc1cc2c(cc1O)C(SC)=NC(C)(C)C2,-6.55 (active)
22,COc1ccc(C)cc1NC(=O)c1[nH]c(C)c(C(C)=O)c1C,-0.381 (inactive)
23,O=C(Nc1ccccc1-c1ccccc1)c1cccs1,-3.72 (active)
24,COc1ccccc1/C=C/CN1CCC(CO)(Cc2ccccc2)CC1,-2.4 (active)
25,Cc1cccc(C)c1OCC(O)CN1CCCCC1 (configuration not stated),0.161 (inactive)

row,Compound,B-score
1,CS(=O)(=O)c1ccc2c(c1)SC1=NC(=O)/C(=C/c3ccco3)C(=N)N12,0.317 (inactive)
2,CN(C)CC(O)COc1ccc(C(C)(C)c2ccc(OCC(O)CN(C)C)cc2)cc1 (configuration not stated),-0.0221 (inactive)
3,COc1cccc(-n2c(=S)sc3c(=O)n(-c4ccccc4OC)c(SCC4OCCO4)nc32)c1,0.408 (inactive)
4,O=C(CSc1nnnn1-c1ccc(O)cc1)N1N=C(c2ccc3ccccc3c2)CC1c1ccccc1 (configuration not stated),0.13 (inactive)
5,Cc1ccc(-c2csc(NNC(=O)c3ccccc3)n2)cc1,-0.0341 (inactive)
6,CC(=O)Nc1cccc(OCC(=O)/C=C2\N(C)c3ccccc3C2(C)C)c1,-3.01 (active)
7,Cc1cccc(-n2c(SCC(=O)Nc3cccc(S(=O)(=O)NC4=NCCCCC4)c3)nc3ccccc3c2=O)c1C,-5.4 (active)
8,Cc1ccc(NC(=O)c2cccnc2C(=O)Nc2ccc(C)cc2)cc1,0.166 (inactive)
9,COc1ccc(NC(=S)Nc2ccc(S(N)(=O)=O)cc2)c(C)c1,0.982 (inactive)
10,OCC1(Cc2ccccc2)CCN(Cc2cc3ccccc3o2)CC1,-2.42 (inactive)
11,CCCN(Cc1cc2cccc(C)c2[nH]c1=O)S(C)(=O)=O,-0.178 (inactive)
12,CC1CCCN(S(=O)(=O)c2ccc(C(=O)Nc3nnc(-c4ccncc4)o3)cc2)C1 (configuration not stated),0.153 (inactive)
13,Cc1nc2ccccc2nc(=O)c1NNc1ccc([N+](=O)[O-])cc1,3.6 (active)
14,C=CCn1c(-c2sc(-c3ccccc3)nc2C)n[nH]c1=S,-0.143 (inactive)
15,Cc1cccc(-n2c(C)cc(/C=N/NC(N)=S)c2C)c1,2.21 (inactive)
16,CCN(CC)S(=O)(=O)c1ccc(NC(=O)c2cccnc2Cl)c(NC(=O)c2cccnc2Cl)c1,0.845 (inactive)
17,CS(=O)(=O)N(CC(=O)N/N=C/c1ccccn1)c1ccc(Oc2ccccc2)cc1,-0.000176 (inactive)
18,CCOC(=O)C1(CC2CCCCO2)CCN(Cc2nc(-c3cccs3)oc2C)CC1 (configuration not stated),-0.7 (inactive)
19,CCOC(=O)Cc1csc(NC(=O)CSc2nc(C)cc(=O)[nH]2)n1,-0.406 (inactive)
20,O=C(CCl)N(Cc1cccc([N+](=O)[O-])c1)c1cccc(Cl)c1,-3.06 (active)
21,Cc1ccccc1C(OCC(O)CN1CCCCC1CCO)c1ccccc1 (configuration not stated),-4.16 (active)
22,O=c1[nH]c(-c2ccccc2)c(-c2ccccc2)[nH]1,-0.0963 (inactive)
